Assay results taken from PubChem BioAssay AID1159580 (chemical genetic matrix, 2015).
Several values for one entry are separate records, joined by “and”; a condition that tells them apart may be missing. Equal values may be shown once. Screen size: about 5,500 compounds; about 2,000 (36%) were called active. Inconclusive results (about 18%) are left out. No stated cut-off is given here; in the data, active means normalized growth mostly below about 0.91 (no sharp cut-off); inconclusive means no clear call, values can overlap the other calls; inactive means mostly above about 0.92. The list shows a part of the results.

Test: chemical genetic growth profiling, strain panel (AID 1159580);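 further: tested at 20 µM; growth read once vehicle control cultures reached saturation at 30 °C; 1 = growth at the plate median or of vehicle wells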
Settings: S. cerevisiae deletion strains, growth OD

Measured: normalized growth

CCc1ccc(CCOc2ccc(CC3SC(=O)NC3=O)cc2)nc1 (configuration not stated)
inactive: locus YAL013W, strain DEP1, stronger effect = lower value 1.01 | locus YAL021C, strain ccr4, stronger effect = lower value 1.03 | locus YAL026C, strain drs2, stronger effect = lower value 1.01 | locus YAL030W, strain snc1, stronger effect = lower value 0.999 | locus YBL061C, strain skt5, stronger effect = lower value 1.01 | locus YBR009C, strain hhf1, stronger effect = lower value 1 | locus YBR021W, strain FUR4, stronger effect = lower value 1 | locus YBR023C, strain chs3, stronger effect = lower value 1 | locus YBR171W, strain sec66, stronger effect = lower value 1.02 | locus YBR229C, strain ROT2, stronger effect = lower value 0.993 | locus YBR231C, strain swc5, stronger effect = lower value 0.999 | locus YBR279W, strain paf1, stronger effect = lower value 1 | locus YCL011C, strain gbp2, stronger effect = lower value 1 | locus YCL016C, strain dcc1, stronger effect = lower value 1 | locus YCL029C, strain bik1, stronger effect = lower value 0.996 | locus YCL061C, strain MRC1, stronger effect = lower value 1.01 | locus YCL069W, strain vba3, stronger effect = lower value 1.01 | locus YCR088W, strain abp1, stronger effect = lower value 1.01 | locus YDL005C, strain med2, stronger effect = lower value 1 | locus YDL035C, strain GPR1, stronger effect = lower value 0.983 | locus YDL040C, strain nat1, stronger effect = lower value 0.99 | locus YDL074C, strain BRE1, stronger effect = lower value 0.974 | locus YDL101C, strain DUN1, stronger effect = lower value 1.01 | locus YDL134C, strain PPH21, stronger effect = lower value 0.998 | locus YDL185W, strain tfp1, stronger effect = lower value 1 | locus YDL192W, strain arf1, stronger effect = lower value 0.996 | locus YDR001C, strain nth1, stronger effect = lower value 1.01 | locus YDR069C, strain doa4, stronger effect = lower value 1.03 | locus YDR101C, strain arx1, stronger effect = lower value 0.995 | locus YDR137W, strain rgp1, stronger effect = lower value 0.916 | locus YDR150W, strain NUM1, stronger effect = lower value 1.01 | locus YDR159W, strain sac3, stronger effect = lower value 1.01 | locus YDR162C, strain NBP2, stronger effect = lower value 1.02 | locus YDR195W, strain ref2 0.995 | locus YDR297W, strain sur2, stronger effect = lower value 1.02 | locus YDR318W, strain mcm21, stronger effect = lower value 0.994 | locus YDR334W, strain swr1, stronger effect = lower value 1.02 | locus YDR335W, strain msn5, stronger effect = lower value 1.02 | locus YDR388W, stronger effect = lower value 0.989 | locus YDR392W, strain spt3, stronger effect = lower value 1 | locus YDR502C, strain sam2, stronger effect = lower value 0.994 | locus YEL003W, strain gim4, stronger effect = lower value 1.02 | locus YEL037C, strain rad23, stronger effect = lower value 1.01 | locus YEL061C, strain CIN8 (second series), stronger effect = lower value 1 | locus YEL061C, strain CIN8, stronger effect = lower value 1.02 | locus YER015W, strain faa2, stronger effect = lower value 1.01 | locus YER016W, strain bim1, stronger effect = lower value 1.01 | locus YER110C, stronger effect = lower value 0.997 | locus YER111C, strain swi4, stronger effect = lower value 1 | locus YER155C, strain BEM2 (second series), stronger effect = lower value 1.05 | locus YER155C, strain BEM2, stronger effect = lower value 0.995 | locus YER167W, strain BCK2, stronger effect = lower value 1 | locus YFR010W, strain ubp6, stronger effect = lower value 1.02 | locus YGL078C, strain dbp3, stronger effect = lower value 0.988 | locus YGL086W, strain mad1, stronger effect = lower value 0.996 | locus YGL167C, strain pmr1, stronger effect = lower value 1 | locus YGL173C, strain kem1, stronger effect = lower value 1.02 | locus YGL227W, strain vid30, stronger effect = lower value 0.995 | locus YGL240W, strain doc1, stronger effect = lower value 1.02 | locus YGL248W, strain PDE1, stronger effect = lower value 0.999 | locus YGL253W, strain hxk2, stronger effect = lower value 0.993 | locus YGR078C, strain PAC10, stronger effect = lower value 1.06 | locus YGR135W, strain pre9, stronger effect = lower value 0.993 | locus YGR229C, strain SMI1, stronger effect = lower value 1.01 | locus YGR252W, strain gcn5, stronger effect = lower value 0.946 | locus YHR013C, strain ard1, stronger effect = lower value 1.03 | locus YHR027C, strain rpn1, stronger effect = lower value 1.02 | locus YHR030C, strain SLT2, stronger effect = lower value 1 and 0.969 | locus YHR079C, strain IRE1 (second series), stronger effect = lower value 0.993 | locus YHR079C, strain IRE1, stronger effect = lower value 0.959 | locus YHR094C, strain hxt1, stronger effect = lower value 0.988 | locus YHR129C, strain ARP1, stronger effect = lower value 0.999 | locus YHR142W, strain chs7, stronger effect = lower value 1.01 | locus YHR200W, strain rpn10, stronger effect = lower value 0.995 | locus YIL066C, strain RNR3, stronger effect = lower value 1.01 | locus YIL073C, strain SPO22, stronger effect = lower value 1.05 | locus YIL125W, strain kgd1, stronger effect = lower value 0.988 | locus YIR030C, strain dcg1, stronger effect = lower value 0.994 | locus YJL092W, strain hpr5, stronger effect = lower value 1 | locus YJL095W, strain BCK1 (second series), stronger effect = lower value 0.998 | locus YJL095W, strain BCK1, stronger effect = lower value 0.979 and 1.01 | locus YJL115W, strain asf1, stronger effect = lower value 1 | locus YJL129C, strain trk1, stronger effect = lower value 1.02 | locus YJL134W, strain LCB3, stronger effect = lower value 1 | locus YJL154C, strain vps35, stronger effect = lower value 1.02 | locus YJL164C, strain tpk1, stronger effect = lower value 0.991 | locus YJL166W, strain qcr8, stronger effect = lower value 1.02 | locus YJL168C, strain set2, stronger effect = lower value 0.99 | locus YJL187C, strain SWE1 (second series), stronger effect = lower value 1.01 | locus YJL187C, strain SWE1, stronger effect = lower value 1.01 | locus YJR043C, strain POL32, stronger effect = lower value 0.991 | locus YJR066W, strain TOR1, stronger effect = lower value 0.942
